Assay results from the supplement of paper PMC11577813, “Eurasian spruce bark beetle detects lanierone using a highly expressed specialist odorant receptor, present in several functional sensillum types” (BMC Biology, 2024).
± gives the standard deviation of the averaged measurements.

Tested on: ipsdienol A-neuron OSN class
Experiment: net action potential response of A-neuron (blank-subtracted) (spikes/s (Hz)); higher = stronger excitation
Details: 10 µg on filter paper; neuron: A neuron (large spike amplitude)
Description: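 Single sensillum recordings from antennal olfactory sensilla of live adult Ips typographus. Each compound was 10 µg in paraffin oil on filter paper, delivered as a 0.5 s puff. Net response = spikes in the first 0.5 s of response minus the 0.5 s pre-stimulus count, doubled to give Hz, with blank response subtracted. Values are for the large-spike A-neuron class of each of seven sensillum types that co-house the lanierone B-neuron; N = 1-4 sensilla, averaged.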

SMILES	net action potential response
C=C(C)C1CC=C(C)C(=O)C1 (racemic) [(±)-Carvone]	0 ± 3.5
CC(=O)OCCc1ccccc1 [2-Phenethyl acetate]	-3.33 ± 4.2
CCCCCCO [1-Hexanol]	-5.33 ± 5.8
C=C1CCC2CC1C2(C)C (stereo not drawn) [(-)-β-Pinene]	2.67 ± 1.1
CC1=CC(C)(C)C=C(O)C1=O [Lanierone]	-3.33 ± 6.4
CC1=CCC2CC1C2(C)C (stereo not drawn) [(-)-α-Pinene]	1.33 ± 2.3
C=C(C)[C@@H]1CC=C(C)CC1 [(-)-Limonene]	5.33 ± 1.1
C=CC(=C)CC(O)C=C(C)C (racemic) [(±)-Ipsdienol]	116 ± 12
CC(=O)OCc1ccccc1 [Benzyl acetate]	-0.667 ± 5
CC(=O)OC/C=C(\C)CCC=C(C)C [Geranyl acetate]	2
C=CCc1ccc(OC)c(OC)c1 [Eugenol methyl ether]	1.33 ± 1.1
CC(C)[C@@]12CC[C@@](C)(O)[C@@H]1C2 [(+)-trans-4-Thujanol]	-4 ± 4
C=Cc1ccc(OC)cc1 [4-Vinyl anisole]	2 ± 6
COc1ccccc1 [Anisole]	2.67 ± 1.1
CC1=C[C@@H](O)[C@H]2C[C@@H]1C2(C)C [(-)-trans-Verbenol]	0.667 ± 3.1
COc1ccc(C)cc1OC [3,4-Dimethoxytoluene]	0.667 ± 1.1
CCCCCC=O [Hexanal]	0.667 ± 2.3
CC(C)=CCC/C(C)=C/C=O [Citral (E/Z mix)]	1.33 ± 1.1
CC(=O)OCCC(C)C [3-Methylbutyl acetate]	0 ± 6.9
C[C@@H]1C(=O)C[C@H]2C[C@@H]1C2(C)C [(+)-Isopinocamphone]	0 ± 5.3

SMILES	net action potential response
CC(C)CCO [3-Methyl-1-butanol]	0.667 ± 4.2
CCC/C=C/CO	-1.33 ± 1.1
C=CC(O)CCCCC (racemic) [(±)-1-Octen-3-ol]	-0.667 ± 2.3
CC1=CCC2CC1C2(C)C (stereo not drawn) [(+)-α-Pinene]	2.67 ± 1.1
CC/C=C\CCO	0 ± 2
CC(=O)c1ccccc1 [Acetophenone]	-4 ± 5.3
CCC/C=C\CO	0.667 ± 3.1
CC1(C)C2CC=C(CO)C1C2 (racemic) [(±)-Myrtenol]	0.667 ± 3.1
CCC/C=C/C=O [(E)-hex-2-enal]	-0.667 ± 1.1
CC/C=C/CCO	0.667 ± 3.1
C=CC(C)(C)O [2-Methyl-3-buten-2-ol]	0 ± 4
CC12CCC(CC1=O)C2(C)C (racemic) [(±)-Camphor]	-0.667 ± 5
CC1=CCC(=C(C)C)CC1 [Terpinolene]	1.33 ± 1.1
CC1=CCC2C(C1)C2(C)C (single isomer, unassigned; (+)) [(+)-3-Carene]	2.67 ± 5.8
C=Cc1ccccc1 [Styrene]	0 ± 2
CCC1CCC2(CCCO2)O1 (racemic) [(±)-Chalcogran]	1.33 ± 2.3
COc1ccc(C)cc1 [4-Methyl anisole]	4 ± 2
CCC(C)CO (racemic) [(±)-2-Methyl-1-butanol]	3.33 ± 1.1
C[C@H]1C(=O)C[C@H]2C[C@@H]1C2(C)C [(-)-Pinocamphone]	-2.67 ± 1.1
CCc1ccc(O)c(OC)c1 [4-Ethylguaiacol]	0 ± 8
